This is an account of results in PubChem BioAssay AID493035 (The Scripps Research Institute Molecular Screening Center, 2011).

By inhibition is commonly meant the drop in the measured response relative to a control, in per cent.

Screen size: about 2,000 compounds; about 45 (2%) were called active.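 The calls were made as follows: active = inhibition above the mean of all tested compounds plus 3 SD (cut at about 49% in these data); inactive = the rest.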 Shown is part of a subset that was picked to be rich in actives.

In this test the target is Perilipin-5 (Homo sapiens) + 1-acylglycerol-3-phosphate O-acyltransferase ABHD5 (Homo sapiens) (UniProt Q00G26+Q8WTS1). Put plainly: blockers of ABHD5 binding to perilipin-5 – cell lysate, split luciferase complementation, luminescence, NIH validation set, pilot screen (AID 493035).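 As to inhibition: 0% = DMSO only wells while the 100% control is not stated.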 The settings on record: split G. princeps luciferase complementation, lysates, 4 h; at 7.9 µM, active compounds read high.
Sequence of Perilipin-5 (Homo sapiens) + 1-acylglycerol-3-phosphate O-acyltransferase ABHD5 (Homo sapiens) (Q00G26 whole entry, looked up): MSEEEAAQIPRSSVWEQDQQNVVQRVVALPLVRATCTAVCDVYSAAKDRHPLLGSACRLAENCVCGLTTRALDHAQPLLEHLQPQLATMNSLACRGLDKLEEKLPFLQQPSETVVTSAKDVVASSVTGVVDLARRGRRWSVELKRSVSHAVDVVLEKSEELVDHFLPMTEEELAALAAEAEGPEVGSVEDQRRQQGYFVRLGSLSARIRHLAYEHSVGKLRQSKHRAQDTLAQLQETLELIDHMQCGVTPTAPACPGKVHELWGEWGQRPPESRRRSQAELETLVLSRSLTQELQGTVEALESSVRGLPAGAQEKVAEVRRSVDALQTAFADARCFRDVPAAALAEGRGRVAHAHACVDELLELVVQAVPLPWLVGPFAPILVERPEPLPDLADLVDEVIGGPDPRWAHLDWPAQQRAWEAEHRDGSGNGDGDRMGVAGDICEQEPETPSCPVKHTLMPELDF
Sequence of Perilipin-5 (Homo sapiens) + 1-acylglycerol-3-phosphate O-acyltransferase ABHD5 (Homo sapiens) (Q8WTS1 whole entry, looked up): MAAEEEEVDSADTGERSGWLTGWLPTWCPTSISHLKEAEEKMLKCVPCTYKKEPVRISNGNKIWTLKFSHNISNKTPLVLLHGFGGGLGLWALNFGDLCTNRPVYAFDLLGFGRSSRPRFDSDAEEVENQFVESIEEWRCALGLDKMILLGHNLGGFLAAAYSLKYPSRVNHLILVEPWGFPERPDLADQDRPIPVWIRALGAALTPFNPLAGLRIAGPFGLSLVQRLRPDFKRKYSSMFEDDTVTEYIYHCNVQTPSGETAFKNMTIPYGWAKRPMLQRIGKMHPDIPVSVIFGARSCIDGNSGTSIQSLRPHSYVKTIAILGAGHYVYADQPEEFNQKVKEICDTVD
Regarding `CSCCC(NC(=O)/C(=C/c1ccc2c(c1)OCO2)NC(=O)c1cccc([N+](=O)[O-])c1)C(=O)O` (stereo not drawn), the inhibition is 5.37% (inactive).
As to `CC1(c2ccccc2)CC(C)(C)N2C(=O)C(=O)c3cccc1c32` (stereo not drawn), the inhibition was 59.8% (active).
With `O=C(/C=C/Sc1ccccc1)c1ccccc1`, the inhibition was 85.6% (active).
With `O=C(O)C1Cc2ccccc2CN1S(=O)(=O)c1ccccc1` (stereo not drawn), the inhibition was 3.15% (inactive).
Consider `CC12CCC(C(=O)N3CCCCC3)([C@H](Br)C1=O)C2(C)C` (stereo partly drawn), for which the inhibition is -4.77% (inactive).
Take `Nc1cccc(C(=O)O)c1`: the inhibition is -4.68% (inactive).
For `O=C(/C=C/c1ccccc1)c1ccccc1`, the inhibition is 69.7% (active).
For `COc1cccc(/C=C/C(=O)c2c(O)cc(C)oc2=O)c1O`, the inhibition was 44.4% (inactive).
Take `COc1ccc(/C=C2\CCn3c2nc2cc(C(=O)O)ccc2c3=O)cc1OC`: the inhibition is -3.54% (inactive).
`COC(=O)C1=C(C)NC(C)=C(C(=O)OC)C1c1ccccc1[N+](=O)[O-]`: the inhibition entry was “active”.
The same measure for `CC(C)C12CN3CC(C(C)C)(CN(C1)C3c1ccccc1O)C2=O` (stereo not drawn): 0.76% (inactive); for `COc1c(C)cc(C(=O)C2CCCN(Cc3ccc(Oc4ncccn4)cc3)C2)cc1C` (stereo not drawn): -0.46% (inactive).
As to `CC(=O)OCC1OC(n2ccc(=O)[nH]c2=O)C(O)C1O` (stereo not drawn), the inhibition was -2.69% (inactive).
Turning to `CC(C)Cc1cc(C(=O)N2CCC(N3CCC(C(=O)N4CCCC4)CC3)CC2)n[nH]1`, the inhibition is -3.07% (inactive).
The same measure for `COc1ccc(/C=C\C(=O)c2c(O)ccc3c(C)cc(=O)oc23)cc1OC`: 59.1% (active).
For `O=C(NC(=S)Nc1ccc(N2CCN(C(=O)c3ccccc3)CC2)cc1)c1cccs1`, the inhibition is 11.4% (inactive).
In the case of `CCOc1cc2c(cc1OCC)C(c1ccccc1)N(c1ccc(C(=O)O)cc1)C(=O)C2` (stereo not drawn) it was 5.15% (inactive); in that of `O=C(O)C1[C@H]2C(=O)N(C3CCCC3)C[C@]23C=C[C@H]1O3` (stereo partly drawn), -13.3% (inactive).
Take `CSCCC(NC(=O)OC(C)(C)C)C(=O)Oc1ccc2c(=O)c(-c3ccc4c(c3)OCCO4)coc2c1` (stereo not drawn): the inhibition is 69.1% (active).
Regarding `CCc1oc2ccccc2c1C(=O)c1cc(Br)c(O)c(Br)c1`, the inhibition is 50.7% (active).
In the case of `N/C(=N\OC(=O)CCCOc1ccc(Cl)cc1Cl)c1ccccn1` it was -4.4% (inactive).
On to `CC(CCc1ccccc1)NC(=O)/C=C/c1ccccc1` (stereo not drawn), for which the inhibition is 0.97% (inactive).
Turning to `O=C(CN1C(=O)/C(=C/c2cccc(Br)c2)SC1=S)Nc1cccnc1`, the inhibition is 52% (active).
For `Nc1ccc(-c2nc3ncccc3o2)c(Cl)c1`, the inhibition is -10.8% (inactive).
Turning to `COc1cc(C2Nc3ccccc3NC3=C2C(=O)CC(c2ccc(OC)c(OC)c2)C3)ccc1O` (stereo not drawn), the inhibition is 1.84% (inactive).
Consider `S=C(NCc1ccccc1)NCc1cccc(CNC(=S)NCc2ccccc2)c1`, for which the inhibition is 10.2% (inactive).
In the case of `CNS(=O)(=O)c1ccc(C)cc1`, the inhibition was -16.6% (inactive).
With `COc1ccc2oc(=O)c(C(=O)N3CCN(c4ccccc4)CC3)cc2c1`, the inhibition is 9.11% (inactive).
`CC(C)(C)C(=O)N1CCCC1C(=O)O` (stereo not drawn): the inhibition is -7.48% (inactive).
For the compound `CC(CN1c2ccccc2Sc2ccccc21)N(C)C` (stereo not drawn), the inhibition is -12.2% (inactive).
Regarding `COc1ccc(CCn2c(C)nc3c(c(=O)c4ccccc4n3C)c2=O)cc1`, the inhibition is 11% (inactive).
Turning to `CC(=O)OC(CC(=O)O)C[N+](C)(C)C` (stereo not drawn), the inhibition was -14.8% (inactive).
Consider `CCCCNC(=O)NS(=O)(=O)c1ccc(C)cc1`, for which the inhibition was -4.64% (inactive).
Consider `CCSC(SCC)[C@H](O)[C@@H](O)[C@H](O)[C@H](O)CO`, for which the inhibition was -2.61% (inactive).
In the case of `CCOc1ccc(N2C(=O)CNC2=S)cc1` it was -13.8% (inactive); in that of `Cn1c(=O)c(C(=O)NCCO)c(O)c2ccccc21`, -4.23% (inactive).
In the case of `COc1ccc(C(=O)Oc2ccc3c(C)cc(=O)oc3c2C(C)=O)cc1`, the inhibition was 2.94% (inactive).
The same measure for `CC(=O)N/C(=C/c1ccc2c(c1)OCO2)C(=O)NCCO`: 2.23% (inactive).
`CC1(C)C2CCC1(C(=O)O)c1nc3ccccc3nc12` (stereo not drawn): the inhibition is -0.64% (inactive).
`COc1ccc(C2=CC(=O)C=CC2=O)cc1`: the inhibition is 69.1% (active).
In the case of `COc1cccc2cc(-c3ccccc3)c(=O)oc12` it was -4.71% (inactive).
The same measure for `O=C1N[C@@H](Cc2cnc[nH]2)C(=O)N2CCC[C@@H]12`: -13.3% (inactive); for `COc1ccc([C@H]2[C@H](C(=O)OC(C)(C)C)N3N=Cc4ccccc4C3C23C(=O)c2ccccc2C3=O)cc1OC` (stereo partly drawn): 0.07% (inactive); for `CC(=O)CCc1oc2ccccc2c1-c1ccccc1`: -0.95% (inactive).
As to `COc1ccccc1C(O)c1nccn1C` (stereo not drawn), the inhibition is -0.96% (inactive).
For the compound `O=C(COc1ccc2ccc(=O)oc2c1)c1ccccc1`, the inhibition was -3.28% (inactive).
In the case of `O=C(O)Cc1ccc(O)c(F)c1`, the inhibition was -5.48% (inactive).
In the case of `O=C(c1ccccc1F)c1cc2c(cc1[N+](=O)[O-])OCCO2` it was 2.64% (inactive); in that of `CCCCC/C=C\C[C@H](O)/C=C/c1cccc(C[C@H](O)CCCCO)n1`, 62.8% (active); in that of `COc1ccccc1-c1c(C(F)(F)F)oc2cc(OC(=O)c3ccc([N+](=O)[O-])cc3)ccc2c1=O`, 29.5% (inactive).
The same measure for `CCCC(CCC)C(=O)OC1C[C@H]2CC[C@@H](C1)[N+]2(C)C` (stereo partly drawn): -9.28% (inactive); for `COc1ccc(C(=O)Nc2nc3ccccc3c(=O)[nH]2)cc1`: 0.27% (inactive).
Take `CC1(C)c2ccccc2N2CC(=O)N(CC(N)=O)C21C` (stereo not drawn): the inhibition was 4.9% (inactive).
In the case of `CC(=O)Nc1ccc2[nH]c(C)c(CC=C(Cl)Cl)c(=O)c2c1`, the inhibition was -10.7% (inactive).
As for `C/C(=N\NC(=O)C1(C)CC1(Br)Br)c1ccc([N+](=O)[O-])cc1` (stereo not drawn), the inhibition was -8.2% (inactive).
For `CC(C)=CCC(C)(C)/C=N/NC(N)=O`, the inhibition is -11.2% (inactive).
As to `COc1ccc(CN2CCCCC2C(=O)Nc2ccc(OC)c(OCC(C)C)c2)cc1OC` (stereo not drawn), the inhibition was -8.58% (inactive).
In the case of `COc1ccccc1-c1ccc(/C=C2/C=C(CC(C)C)OC2=O)o1` it was 7.79% (inactive).
`O=C(c1ccc(Cl)cc1)C1CCCN(C(=O)/C=C/c2ccccn2)C1` (stereo not drawn): the inhibition was 8.56% (inactive).
Regarding `COc1cc(/C=C/C(=O)CC(=O)/C=C/c2ccc(O)c(OC)c2)ccc1O`, the inhibition is 47.6% (inactive).
`Cc1ccc(S(=O)(=O)N2CCC(C(=O)N[C@@H](C)C(=O)NC3CCS(=O)(=O)C3)CC2)cc1` (stereo partly drawn): the inhibition was -6.13% (inactive).
For the compound `c1coc(-c2nnc3n2C2(CCCC2)Cc2ccccc2-3)c1`, the inhibition is -2.54% (inactive).
Turning to `O=C(O)/C=C/c1cccc(OCc2ccccc2)c1`, the inhibition was -15.3% (inactive).
